# Activity calls are given as the source filed them. The rule behind the calls is not given here.
# Molecular target: Histone deacetylase 4 (Homo sapiens) (UniProt P56524)
# Test: HDAC4 enzyme inhibition, profiling panel, selectivity assay for E-cadherin restoration project, biochemical, HDAC isoform panel (AID 651928)
# Histone deacetylase 4 (Homo sapiens), sequence (P56524 whole entry, looked up, canonical isoform): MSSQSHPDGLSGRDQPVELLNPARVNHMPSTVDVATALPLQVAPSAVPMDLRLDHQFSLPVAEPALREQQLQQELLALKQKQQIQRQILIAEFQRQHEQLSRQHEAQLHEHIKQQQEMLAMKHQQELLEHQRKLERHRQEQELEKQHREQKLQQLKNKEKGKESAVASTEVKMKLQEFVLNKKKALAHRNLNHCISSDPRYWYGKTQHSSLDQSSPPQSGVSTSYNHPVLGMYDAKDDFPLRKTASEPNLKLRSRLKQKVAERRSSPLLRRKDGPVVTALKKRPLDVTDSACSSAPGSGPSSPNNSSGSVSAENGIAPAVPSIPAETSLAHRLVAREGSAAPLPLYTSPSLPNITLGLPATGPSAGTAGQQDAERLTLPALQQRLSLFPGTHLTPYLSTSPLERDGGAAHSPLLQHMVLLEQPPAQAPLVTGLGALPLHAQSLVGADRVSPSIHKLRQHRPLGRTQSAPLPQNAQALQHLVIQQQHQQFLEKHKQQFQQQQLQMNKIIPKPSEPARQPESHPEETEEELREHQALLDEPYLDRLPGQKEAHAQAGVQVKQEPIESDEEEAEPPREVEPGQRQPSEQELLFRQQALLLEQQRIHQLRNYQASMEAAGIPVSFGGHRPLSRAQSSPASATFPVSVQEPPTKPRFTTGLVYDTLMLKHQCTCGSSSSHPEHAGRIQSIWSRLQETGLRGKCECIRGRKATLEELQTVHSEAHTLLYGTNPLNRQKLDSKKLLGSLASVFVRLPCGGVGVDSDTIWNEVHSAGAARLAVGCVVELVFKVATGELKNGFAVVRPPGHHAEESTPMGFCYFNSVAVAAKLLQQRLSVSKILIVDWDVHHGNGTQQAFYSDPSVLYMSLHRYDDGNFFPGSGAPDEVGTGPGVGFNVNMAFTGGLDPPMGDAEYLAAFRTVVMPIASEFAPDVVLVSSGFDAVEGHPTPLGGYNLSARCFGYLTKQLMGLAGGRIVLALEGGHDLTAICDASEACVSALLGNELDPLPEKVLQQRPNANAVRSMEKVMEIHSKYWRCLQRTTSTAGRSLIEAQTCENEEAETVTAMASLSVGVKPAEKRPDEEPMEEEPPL
smiles,measurement,value
O=C(NCCCNC(=O)c1ccc[nH]c1=O)c1cc(-c2ccccc2)on1,outcome,inactive
